These results are taken from the supplement of paper PMC12669032.

A number with no mark means an inactive call.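 The calls were made as follows: active = AUC reduced over 20% with Padj below 0.05 in at least 2 of 3 replicates; inactive = otherwise.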

The test system of one experiment is Lactobacillus paracasei. Description: growth AUC relative to DMSO control (median of replicates) (fraction); higher = more growth (less inhibition), active = hit call of the paper. The following applies: 20 µM; 24 h. An outline of the steps: (§1)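 Starting at OD600 0.05, gut bacterial monocultures in mGAM were grown anaerobically at 37 °C with 20 µM compound (1% DMSO) under pierced gas-permeable seals. OD600 was read every hour for 24 h, and the lowest OD of each curve was set to 0. Area under the growth curve was normalised to the plate median of solvent-only wells, or to row and column medians on the industrial chemical plate, and the median of three biological replicates grown on separate days is given.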
With `C#CCOC(=O)[C@@H](C)Oc1ccc(Oc2ncc(Cl)cc2F)cc1`, the “growth AUC” value is 0.997.
On the same count and under the same terms, the value for `c1ccc2cc3c(ccc4ccccc43)cc2c1` was 1; that for `CN(C)C=O` was 1.03.
The same measure, in the same setting: the figure for `COc1nc(N)nc(NC(C)(C)C)n1` is 1.02; for `Cc1ccc(Cl)cc1` it is 0.997; for `O=C(O)Cc1c(Cl)ccc(Cl)c1Cl` it is 1.03.
`O=c1oc(-c2ccccc2)nc2ccccc12`: the “growth AUC” value is 0.915.
With `COC(=O)c1cccc(C)c1S(=O)(=O)NC(=O)Nc1nc(OCC(F)(F)F)nc(N(C)C)n1`, the “growth AUC” value is 0.936.
For `COc1cc(OC)nc(NC(=O)NS(=O)(=O)Nc2ccccc2C(=O)N(C)C)n1`, the “growth AUC” value was 0.939.
Same read-out and setting: the value for `O=S(Cc1ccc(Cl)cc1)c1ccc(Cl)cc1` (stereo not drawn) was 1.24; that for `CCOc1ccc2c(c1)C(C)=CC(C)(C)N2` was 1.02; that for `CC(C)COC(=O)COc1cc(Cl)c(Cl)cc1Cl` was 1.08.
On the same count and under the same terms, the figure for `CN(C)C(=O)Nc1cc(C(C)(C)C)on1` is 1; for `C=CCc1ccc(OC)c(OC)c1` it is 1.
Same read-out and setting: the value for `CCNc1nc(NCC)nc(OC)n1` was 0.977; that for `CCOC(=O)c1nc(C(Cl)(Cl)Cl)n(-c2ccc(Cl)cc2Cl)n1` was 1.
With `Oc1ccc2ccccc2c1N=Nc1ccccc1`, the “growth AUC” value is 0.733 (active).
As to `O=C(Nc1ccc(Cl)cc1C(O)c1ccccc1)c1ccncc1` (stereo not drawn), the “growth AUC” value is 0.943.
On the same count and under the same terms, the value for `CSC(=O)c1cccc2nnsc12` was 0.953.
Same read-out and setting: the value for `Cc1ccc2c(c1)[C@H](Nc1nc(N)nc(C(C)F)n1)[C@@H](C)C2` (stereo partly drawn) was 0.986.
Still for that read-out and setting: the value for `CCOC(=O)c1cnn(C)c1S(=O)(=O)NC(=O)Nc1nc(OC)cc(OC)n1` was 1.02.
Regarding `C/C=C/C(=O)Oc1c(C(C)CCCCCC)cc([N+](=O)[O-])cc1[N+](=O)[O-]` (mixture of isomers), the “growth AUC” value is 0.41 (active).
The same measure, in the same setting: the value for `CCOC(=O)C(C)N(C(=O)c1ccccc1)c1ccc(Cl)c(Cl)c1` (stereo not drawn) was 1.03.
Still for that read-out and setting: the value for `COC(=O)c1c(Cl)ccc(Cl)c1OC` was 0.921.
The same measure, in the same setting: the value for `c1ccc(Sc2ccccc2)cc1` was 1.04; that for `O=C(O)Cc1c[nH]c2ccccc12` was 1.06; that for `Cc1cc(C)c(C2=C(O)C3(CCCC3)OC2=O)c(C)c1` was 1.02.
With `CC(=O)Oc1c(Cl)c(Cl)c(Cl)c(Cl)c1Cl`, the “growth AUC” value is 1.05.
Same read-out and setting: the figure for `CCNc1nc(NC(C)CC)nc(OC)n1` (stereo not drawn) is 1.12; for `COc1cc(OC)nc(NC(=O)NS(=O)(=O)Nc2ccccc2C(=O)C2CC2)n1` it is 1.01.
Still for that read-out and setting: the figure for `CCCCC(CC)COC(=O)COc1cc(Cl)c(Cl)cc1Cl` (stereo not drawn) is 1.05; for `CSc1nnc(C(C)(C)C)c(=O)n1/N=C/C(C)C` it is 1.03.
Still for that read-out and setting: the figure for `CC[N+](CC)(CC(=O)Nc1c(C)cccc1C)Cc1ccccc1.O=C([O-])c1ccccc1` is 1.05; for `CCCCOCCOCCOCc1cc2c(cc1CCC)OCO2` it is 1.01.
As to `CC(C)N(C(=O)CS(=O)(=O)[O-])c1ccc(F)cc1.[Na+]`, the “growth AUC” value is 0.957.
Still for that read-out and setting: the value for `CN(C)C(=O)Nc1ccc(Oc2ccc(Cl)cc2)cc1` was 1.08; that for `[S]` was 1.01.
Turning to `COC(=O)c1csc(C)c1S(=O)(=O)NC(=O)n1nc(OC)n(C)c1=O`, the “growth AUC” value was 0.993.
Still for that read-out and setting: the figure for `COc1c(Cl)ccc(Cl)c1C(=O)O` is 0.919.

Another experiment relates to Odoribacter splanchnicus. The description is as above. The following applies: 20 µM; 24 h. The method in brief: as §1
With `C#CCOC(=O)[C@@H](C)Oc1ccc(Oc2ncc(Cl)cc2F)cc1`, the “growth AUC” value was 0.982.
Take `c1ccc2cc3c(ccc4ccccc43)cc2c1`: the “growth AUC” value is 0.992.
Same read-out and setting: the value for `CN(C)C=O` was 1.05; that for `COc1nc(N)nc(NC(C)(C)C)n1` was 1.07; that for `Cc1ccc(Cl)cc1` was 0.964.
With `O=C(O)Cc1c(Cl)ccc(Cl)c1Cl`, the “growth AUC” value was 0.946.
On the same count and under the same terms, the figure for `O=c1oc(-c2ccccc2)nc2ccccc12` is 0.893; for `COC(=O)c1cccc(C)c1S(=O)(=O)NC(=O)Nc1nc(OCC(F)(F)F)nc(N(C)C)n1` it is 0.997.
The same measure, in the same setting: the value for `COc1cc(OC)nc(NC(=O)NS(=O)(=O)Nc2ccccc2C(=O)N(C)C)n1` was 0.997; that for `O=S(Cc1ccc(Cl)cc1)c1ccc(Cl)cc1` (stereo not drawn) was 1.01; that for `CCOc1ccc2c(c1)C(C)=CC(C)(C)N2` was 1.07.
Same read-out and setting: the figure for `CC(C)COC(=O)COc1cc(Cl)c(Cl)cc1Cl` is 0.969.
For the compound `CN(C)C(=O)Nc1cc(C(C)(C)C)on1`, the “growth AUC” value was 0.942.
For `C=CCc1ccc(OC)c(OC)c1`, the “growth AUC” value was 0.694 (active).
Same read-out and setting: the value for `CCNc1nc(NCC)nc(OC)n1` was 1.01; that for `CCOC(=O)c1nc(C(Cl)(Cl)Cl)n(-c2ccc(Cl)cc2Cl)n1` was 1; that for `Oc1ccc2ccccc2c1N=Nc1ccccc1` was 1.04.
The same measure, in the same setting: the value for `O=C(Nc1ccc(Cl)cc1C(O)c1ccccc1)c1ccncc1` (stereo not drawn) was 0.971.
For `CSC(=O)c1cccc2nnsc12`, the “growth AUC” value is 1.01.
On to `Cc1ccc2c(c1)[C@H](Nc1nc(N)nc(C(C)F)n1)[C@@H](C)C2` (stereo partly drawn), for which the “growth AUC” value is 0.902.
The same measure, in the same setting: the figure for `CCOC(=O)c1cnn(C)c1S(=O)(=O)NC(=O)Nc1nc(OC)cc(OC)n1` is 0.759; for `C/C=C/C(=O)Oc1c(C(C)CCCCCC)cc([N+](=O)[O-])cc1[N+](=O)[O-]` (mixture of isomers) it is 0.679.
With `CCOC(=O)C(C)N(C(=O)c1ccccc1)c1ccc(Cl)c(Cl)c1` (stereo not drawn), the “growth AUC” value is 0.985.
The same measure, in the same setting: the value for `COC(=O)c1c(Cl)ccc(Cl)c1OC` was 1.04.
Regarding `c1ccc(Sc2ccccc2)cc1`, the “growth AUC” value is 0.503.
On the same count and under the same terms, the figure for `O=C(O)Cc1c[nH]c2ccccc12` is 0.983; for `Cc1cc(C)c(C2=C(O)C3(CCCC3)OC2=O)c(C)c1` it is 0.563 (active).
The same measure, in the same setting: the value for `CC(=O)Oc1c(Cl)c(Cl)c(Cl)c(Cl)c1Cl` was 0.548 (active); that for `CCNc1nc(NC(C)CC)nc(OC)n1` (stereo not drawn) was 1.
The same measure, in the same setting: the value for `COc1cc(OC)nc(NC(=O)NS(=O)(=O)Nc2ccccc2C(=O)C2CC2)n1` was 0.963.
As to `CCCCC(CC)COC(=O)COc1cc(Cl)c(Cl)cc1Cl` (stereo not drawn), the “growth AUC” value was 0.998.
Still for that read-out and setting: the figure for `CSc1nnc(C(C)(C)C)c(=O)n1/N=C/C(C)C` is 0.96; for `CC[N+](CC)(CC(=O)Nc1c(C)cccc1C)Cc1ccccc1.O=C([O-])c1ccccc1` it is 0.995.
Same read-out and setting: the value for `CCCCOCCOCCOCc1cc2c(cc1CCC)OCO2` was 1.07.
Still for that read-out and setting: the figure for `CC(C)N(C(=O)CS(=O)(=O)[O-])c1ccc(F)cc1.[Na+]` is 1.13; for `CN(C)C(=O)Nc1ccc(Oc2ccc(Cl)cc2)cc1` it is 1.1.
Take `[S]`: the “growth AUC” value was 1.03.
Regarding `COC(=O)c1csc(C)c1S(=O)(=O)NC(=O)n1nc(OC)n(C)c1=O`, the “growth AUC” value is 0.982.
On the same count and under the same terms, the figure for `COc1c(Cl)ccc(Cl)c1C(=O)O` is 0.978.
